Calls of active or inactive are those of the source.
Experiments:
[1] = target: Albumin (Bos taurus) (UniProt P02769); assay: compounds binding labelled BSA control protein – biochemical, small-molecule microarray, Alexa647 label, 635/667 nm fluorescence, artefact control for SMM control protein annotation, profiling panel (AID 1118); details: BSA-A647 binding, fluorescence 635 nm, higher = more signal;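 further: score merges 667 nm emission intensity and signal-to-noise per printed compound spot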
[2] = probe aXIP binding to arrayed compounds – biochemical, NeuroSMM set, 635/667 nm fluorescence, primary screen (AID 1119); details: small-molecule microarray, higher = more signal, called active from +8 up or from −8 down;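 further: probe is the protein aXip251-270 applied at 1 µg/mL to compound-printed slides; binding of probe to printed compounds measured as 667 nm fluorescence plus signal to noise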
[3] = probe aNOTCH3 binding on compound microarray – biochemical, small-molecule microarray, 635/667 nm fluorescence, primary screen (AID 1120); details: higher = more signal;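 further: probe is a biotin-tagged antibody raised against NOTCH3 rather than NOTCH3 protein; score merges spot fluorescence near 667 nm with spot signal to noise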
[4] = probe aNOTCH2 binding on compound microarray – biochemical, small-molecule microarray, 635/667 nm fluorescence, primary screen (AID 1121); details: higher = more signal;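 further: score merges feature fluorescence read at 667 nm with its signal to noise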
[5] = target: Carbonic anhydrase 2 (Homo sapiens) (UniProt P00918); assay: compounds binding carbonic anhydrase 2 – biochemical, small-molecule microarray, Alexa647-labelled CAII, profiling panel (AID 1122); details: CAII-A647 binding fluorescence, higher = more signal
[6] = COS7 lysate on small-molecule microarray, probe aHis, 635 nm (AID 1123); details: COS7 cell lysate, fluorescence, higher = more signal;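 further: z-score combines 667nm fluorescence intensity with signal-to-noise per printed compound spot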
[7] = probe aLAP1 signal on lysate-treated microarray – cell lysate, small-molecule microarray, COS7 lysate, primary screen (AID 1124); details: probe aLAP1, fluorescence, higher = more signal;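 further: lysate comes from COS7 cells expressing LAP1 and is applied at 0.3 µg/mL; score merges spot fluorescence near 667 nm with signal-to-noise over triplicate slides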
[8] = tested on: Sam68 (KHDRBS1); assay: compounds binding KHDRBS1 protein – biochemical, small-molecule microarray, 635 nm fluorescence, primary screen (AID 1125); details: higher = more signal;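 further: score merges 667 nm channel intensity with signal to noise over triplicate slides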
[9] = tested on: Chordin-like protein 2 (CHRDL2); assay: compounds binding chordin-like 2 – biochemical, small-molecule microarray, 635 nm fluorescence, primary screen (AID 1126); details: fluorescence 635 nm, higher = more signal;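 further: printed compound slides probed with Chrdl2 protein at 4 µg/mL for 1 h at 4 C; score merges 667 nm emission intensity with signal to noise over three replicate slides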
[10] = target: Concanavalin-A (Canavalia ensiformis) (UniProt P02866); assay: compounds binding concanavalin A lectin – biochemical, small-molecule microarray, Alexa647 label, 635 nm, artefact control for SMM control protein annotation, primary screen (AID 1127); details: ConA-A647 binding fluorescence, higher = more signal;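 further: z combines 667 nm emission intensity with signal-to-noise across three replicate slides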
Chain of Concanavalin-A (Canavalia ensiformis) (P02866 whole entry, looked up): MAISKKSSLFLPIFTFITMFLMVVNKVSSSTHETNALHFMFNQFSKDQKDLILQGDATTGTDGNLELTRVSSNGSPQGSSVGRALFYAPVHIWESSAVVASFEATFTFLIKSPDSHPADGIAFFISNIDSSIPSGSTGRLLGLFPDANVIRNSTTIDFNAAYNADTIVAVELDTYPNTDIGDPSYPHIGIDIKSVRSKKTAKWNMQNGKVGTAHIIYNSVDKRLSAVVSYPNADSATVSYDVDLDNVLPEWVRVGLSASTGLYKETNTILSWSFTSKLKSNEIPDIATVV

Chain of Albumin (Bos taurus) (P02769 whole entry, looked up): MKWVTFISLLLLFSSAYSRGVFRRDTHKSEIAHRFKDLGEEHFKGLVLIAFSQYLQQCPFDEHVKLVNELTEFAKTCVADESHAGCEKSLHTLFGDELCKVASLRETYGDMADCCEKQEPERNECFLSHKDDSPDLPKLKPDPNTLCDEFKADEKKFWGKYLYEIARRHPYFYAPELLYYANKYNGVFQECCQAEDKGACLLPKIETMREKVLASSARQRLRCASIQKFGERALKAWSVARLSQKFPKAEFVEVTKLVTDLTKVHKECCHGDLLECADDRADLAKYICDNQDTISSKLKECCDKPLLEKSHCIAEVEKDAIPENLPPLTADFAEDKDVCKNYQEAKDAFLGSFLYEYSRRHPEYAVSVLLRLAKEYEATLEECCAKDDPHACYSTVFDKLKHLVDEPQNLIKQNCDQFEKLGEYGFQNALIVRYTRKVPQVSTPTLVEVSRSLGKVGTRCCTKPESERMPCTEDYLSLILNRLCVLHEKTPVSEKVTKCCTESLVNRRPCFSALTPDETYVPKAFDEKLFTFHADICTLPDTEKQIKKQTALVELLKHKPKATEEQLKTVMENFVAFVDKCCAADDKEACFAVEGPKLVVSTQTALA

| SMILES | composite z-score [1] | composite Z-score [2] | composite z-score [3] | composite z-score [4] | composite z-score [5] | composite z-score [6] | composite z-score [7] | composite z-score [8] | composite z-score [9] | composite z-score [10] |
| --- | --- | --- | --- | --- | --- | --- | --- | --- | --- | --- |
| COc1ccc([Si](C)(C)[C@@H]2[C@@H](CC(=O)N(CCO)Cc3ccccc3)O[C@]3(C(=O)N(C)c4c(Br)cc(C)cc43)[C@H]2C)cc1 | 0.597 | 0.0128 (inactive) | -0.0918 | -0.124 | 0.154 | 0.741 | 0.231 | 0.649 | 1.4 | -0.126 |
| Cc1ccc(S[C@]2(C(=O)O)CC(=O)N(Cc3ccccc3C(F)(F)F)[C@@H]2c2ccc(CO)cc2)cc1 | -0.283 | -0.612 (inactive) | -0.128 | -0.164 | 0.653 | 1.79 | -0.67 | -0.298 | -1.6 | -0.373 |
| COC(=O)[C@]1(Cc2ccccc2N=[N+]=[N-])N=C(c2ccc(OCCCO)cc2)O[C@@H]1c1ccccc1 | -0.274 | 0.747 (inactive) | 0.0773 | -0.0487 | 0.412 | 1.82 | 0.225 | 0.622 | -1.1 | 0.458 |
| COC(=O)C(CC#Cc1ccc2c(c1)[C@]1(C(=O)N2)[C@H](c2ccc(OCCO)cc2)N2[C@H](c3ccccc3)[C@H](c3ccccc3)OC(=O)[C@H]2[C@@H]1C(=O)O)C(=O)OC | 0.803 | 0.419 (inactive) | 0.328 | 0.224 | 0.724 | 1.37 | 0.26 | 1.28 | 0.368 | 1.15 |
| C=CC[C@@]1(C(=O)NCC(O)CO)N=C(c2ccc(OCCCO)cc2)O[C@@H]1c1ccccc1 (stereo not given in full) | 0.814 | 1.81 (inactive) | 0.13 | -0.0028 | 0.797 | 3.84 | 0.595 | 1.22 | -0.381 | -0.237 |
| CC(C)C[C@@H]1NC(=O)[C@@H]2C[C@H](C(=O)NCc3ccc(F)cc3)[C@H](c3ccc(O)cc3)N2C1=O | -0.674 | 0.63 (inactive) | -0.222 | -0.126 | 0.47 | 2.61 | 0.38 | 0.425 | 0.448 | 1.18 |
| COC(=O)[C@H]1N=C(c2ccc(OCCCO)cc2)O[C@H]1c1ccccc1CN=[N+]=[N-] | 0.394 | -0.391 (inactive) | 0.23 | -0.0174 | 0.41 | 1.78 | 0.427 | 0.0826 | -0.935 | 0.8 |
| COC(=O)C(CC#Cc1ccc2c(c1)[C@]1(C(=O)N2)[C@H](C(=O)N2CCc3cc(OC)c(OC)cc3C2)[C@H]2C(=O)O[C@H](c3ccccc3)[C@H](c3ccccc3)N2[C@@H]1c1ccc(OCCO)cc1)C(=O)OC | 0.438 | -0.715 (inactive) | 0.239 | -0.0664 | 0.413 | 2.17 | 0.969 | 1.31 | 0.506 | 0.942 |
| CC(C)C(CO)N1C(=O)[C@@H]2[C@H]3C(=O)OCC=C[C@H]3OC23C=CCN(Cn2nnc4ccccc42)C(=O)[C@@H]13 (stereo not given in full) | -1.25 | -0.274 (inactive) | -0.226 | -0.204 | 0.931 | -0.0704 | -0.215 | -0.821 | -1.73 | -1.34 |
| COC(=O)[C@@]1(Cc2ccc(F)cc2)[C@H]2c3cc(C(=O)N4CCCC4)n(Cc4ccccc4)c3C[C@H]2CN1C(=O)c1ccccc1 | 0.946 | 1.06 (inactive) | 0.23 | 0.0291 | 0.793 | 2.25 | 0.65 | 0.253 | -1.32 | 0.428 |
| CCCc1cc2c(n1Cc1ccc(OC)cc1)C(C)C1CN(C(=O)c3ccccc3)C(C)(C(=O)OC)C21 (stereo not given) | 1.08 | -0.41 (inactive) | 0.223 | 0.16 | 0.571 | 3.13 | 0.746 | 1.25 | -1.63 | 1.18 |
| N#Cc1ccc(NN2C(C(O)c3ccco3)C=CC3C(=O)N(c4ccccc4)C(=O)C32)cc1 (stereo not given) | 0.488 | 0.499 (inactive) | 0.188 | -0.0148 | 0.89 | 1.5 | 0.687 | 0.0163 | 0.111 | 0.458 |
| O=C1O[C@H](c2ccccc2)[C@H](c2ccccc2)N2[C@H]1[C@@H](C(=O)NC[C@H](O)c1ccccc1)[C@]1(C(=O)Nc3ccccc31)[C@H]2c1ccccc1OCCO | 0.426 | 0.16 (inactive) | -0.171 | -0.138 | 0.613 | 1.84 | 0.571 | 0.772 | 0.0939 | 1.02 |
| CC1CC/C=C\[C@H]2OC34C=CCN(Cc5ccccc5)C(=O)[C@H]3N(CCO)C(=O)[C@@H]4C2C(=O)O1 (stereo not given in full) | -0.897 | 0.461 (inactive) | -0.0984 | -0.154 | 0.873 | 0.368 | 1.29 | 0.386 | -0.793 | -0.315 |
| C[C@]12C(=O)N(CCCCCO)[C@@H]3C(=O)N(c4ccc(Cl)cc4)CC=CC31O[C@@H]1/C=C\CCCOC(=O)C12 (stereo not given in full) | 0.153 | 0.312 (inactive) | -0.376 | -0.14 | -0.247 | -0.947 | -0.615 | -0.698 | -1.12 | -1.02 |
| CC(C)c1ccc(NN2C(C(O)c3cccs3)C=CC3C(=O)N(c4ccccc4)C(=O)C32)cc1 (stereo not given) | 0.772 | 0.302 (inactive) | 0.319 | -0.136 | 0.76 | 2.06 | 0.665 | 1.31 | -0.127 | 1.13 |

| SMILES | composite z-score [1] | composite Z-score [2] | composite z-score [3] | composite z-score [4] | composite z-score [5] | composite z-score [6] | composite z-score [7] | composite z-score [8] | composite z-score [9] | composite z-score [10] |
| --- | --- | --- | --- | --- | --- | --- | --- | --- | --- | --- |
| CCCCCCCCCCC(O)C1C=CC2C(=O)NC(=O)C2N1Nc1ccccn1 (stereo not given) | 0.616 | -0.118 (inactive) | 0.0159 | 0.0118 | 0.287 | 1.85 | -0.0065 | -0.182 | -0.9 | 0.709 |
| COc1ccc([Si](C)(C)[C@@H]2[C@@H](CC(=O)N(CCO)Cc3ccccc3)O[C@]3(C(=O)N(Cc4ccc(N5CCOC5=O)cc4)c4ccccc43)[C@H]2C)cc1 | -0.697 | 0.516 (inactive) | -0.063 | -0.175 | 0.469 | 1.35 | -0.211 | 0.951 | 0.697 | 1.08 |
| C[N+](C)(C)CCCCCCNC(=O)[C@@H]1C[C@@H]2C(=O)NCC(=O)N2[C@@H]1c1ccc(O)cc1 | -0.356 | 0.607 (inactive) | 0.0636 | -0.174 | 0.618 | 1.69 | 0.393 | 1.06 | 1.3 | 0.788 |
| C=C(/C(=C/C[C@@H](OC(=O)c1ccncc1)c1ccccc1OCCO)c1cnc2ccccc2c1)C(C)C | 0.635 | 0.718 (inactive) | 0.306 | 0.0002 | 0.935 | 1.5 | 0.497 | 1.3 | 1.45 | 1.19 |
| C=CCC(OC(C)=O)[C@@H]1[C@@H](N(Cc2cccc3ccccc23)C(=O)c2ccc(C)cc2)c2cc(OCCCO)ccc2N1C(=O)c1ccc2ccccc2c1 (stereo not given in full) | -0.0007 | 0.0941 (inactive) | 0.0311 | -0.0924 | 0.0697 | 0.583 | -0.27 | -0.044 | 0.224 | -0.525 |
| COC(=O)c1ccc(OC)c(/C=C\CC(CCc2ccccc2)OC(=O)c2ccncc2)c1 (stereo not given) | -0.805 | 0.302 (inactive) | -0.26 | -0.225 | 0.388 | 0.721 | 0.863 | 0.0029 | 1.52 | -0.363 |
| COc1cc(NN2C(C(O)c3ccc(I)cc3)C=CC3C(=O)N(C)C(=O)C32)cc(OC)c1OC (stereo not given) | -0.166 | 0.466 (inactive) | 0.163 | 0.0586 | 0.783 | 1.63 | 0.189 | 0.144 | -0.946 | 0.0133 |
| CN(C)CCCN1C(=O)[C@@]2(Cc3ccccc31)c1ccccc1C(=O)N(Cc1ccccc1)[C@H]2c1ccc(CO)cc1 | -0.153 | 0.634 (inactive) | -0.109 | -0.181 | -0.0077 | -0.258 | -0.485 | 0.347 | 0.757 | 0.544 |
| O=C1CSC(c2cccc([N+](=O)[O-])c2)N1c1ccccc1 (stereo not given) | 0.0623 | 0.0045 (inactive) | -0.0647 | -0.172 | 0.153 | 0.523 | 0.537 | 0.557 | 0.286 | 0.612 |
| O=C1C2C=CC(C(O)c3ccccn3)N(Nc3ccccc3)C2C(=O)N1c1ccccc1 (stereo not given) | 1.03 | 0.959 (inactive) | -0.0026 | -0.0995 | 0.824 | 0.696 | -0.247 | -0.419 | -0.493 | 0.36 |
| O=C1N(Cc2ccccc2)c2ccccc2[C@H]2OC(c3ccc(OCCCO)cc3)=N[C@@]12CCS(=O)(=O)c1ccccc1 | 0.273 | -0.313 (inactive) | 0.0538 | -0.112 | 0.692 | 2.83 | 0.948 | 1.29 | 0.376 | 0.54 |
| CCN(CC)c1ccc(N2CC=CC34O[C@@H]5/C=C\CCCOC(=O)C5[C@H]3C(=O)N(CCCCCCO)[C@@H]4C2=O)cc1 (stereo not given in full) | 0.248 | 0.703 (inactive) | -0.194 | -0.145 | 0.898 | 0.846 | 0.613 | -0.32 | -2.28 | -0.642 |
| CCOC(=O)C1=CCC(c2cccc(Cl)c2)O1 (stereo not given) | 0.581 | -0.214 (inactive) | 0.0357 | -0.0651 | 0.181 | 0.389 | -0.064 | 0.609 | -0.384 | 0.16 |
| CCOC(=O)C[C@H]1[C@H](OC(=O)Cc2ccc3c(c2)OCO3)[C@@H](NC(=O)c2ccccc2)c2cc(OCCCO)ccc2N1C(=O)c1ccccc1 | -0.359 | 0.713 (inactive) | -0.0573 | -0.121 | 0.0488 | 0.525 | 0.379 | 0.425 | 0.434 | 0.374 |
| CO[C@H]1O[C@H](CO)[C@@H](OC(=O)c2ccc(Br)cc2)[C@@H]2OC(=O)[C@H](Cc3cccc(Br)c3)C/C=C/C[C@@H](Cc3cccc(Br)c3)C(=O)O[C@@H]12 | 0.695 | 0.528 (inactive) | 0.119 | -0.0486 | 0.439 | 0.806 | 0.72 | 1.18 | 0.511 | 0.583 |

From PubChem BioAssay
